Sampled rows, rich in hits. Any-hit rate of the full collection: about 1.5%.
FBPA coupling cs: coupling enzyme interference in Giardia aldolase counter-screen; 0.67% of 290,000 active; activity change, negative = inhibition, % at 58.2 µM, hits read low; coupling enzyme system counterscreen, AmpLite Red fluorescence; AID 2472; in the data active means activity change below about -30%
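Fluorescence at 525 nm excitation and 598 nm emission measured inhibition of the coupled detection system without aldolase. Compounds (at 57.5 uM final) were preincubated 10 min at room temperature with coupling enzyme reagent before a 20 min substrate/AmpLite Red step.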
TrxR1 inh: blocks rat thioredoxin reductase 1. O89049. recombinant rTrxR1, NADPH fluorescence consumption, selenite substrate. Potency, µM (doses to about 114 µM), without a hit: top-dose activity change, negative = inhibition, most hits filed as inhibitors. 1% of 390,000 active; further: potency means the concentration at half of the fitted maximal effect; nearly all actives have a fitted effect of over 65% in size
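Rat TrxR1 (90 nM in the dispensed reagent) was pre-reduced with 400 uM NADPH for 5 min at room temperature, then incubated with compound for 15 min. After 400 uM selenite was added, NADPH fluorescence (Ex 340/Em 450 nm) was followed for 8 min.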
TrxR1 substrate: is turned over as a substrate by rat TrxR1; O89049; purified TrxR1 substrate turnover, NADPH consumption readout; Potency, µM (top dose mostly 114 µM), inactives show at the top dose activity change, negative = substrate turnover; 0.01% of 390,000 active; AID 588456; further: potency means the concentration at half of the fitted maximal effect; nearly all actives have a fitted effect of over 50% in size
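Rat TrxR1, dispensed at 90 nM, was prereduced with 400 uM NADPH (final) for 5 min at ~22 deg C, then incubated with compound 15 min before 400 uM selenite. A first-read NADPH fluorescence drop versus no-compound background flagged substrates.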
GALK inhibitor: inhibitors of human galactokinase | Potency, µM (series often up to 57.5 µM), for inactives: top-dose activity change, negative = inhibition, usual class: inhibitors | Purified GALK, Kinase-Glo residual ATP luminescence | 0.007% of 270,000 active | P51570; further: potency means the concentration at half of the fitted maximal effect
Target sequence (P51570 whole entry, looked up): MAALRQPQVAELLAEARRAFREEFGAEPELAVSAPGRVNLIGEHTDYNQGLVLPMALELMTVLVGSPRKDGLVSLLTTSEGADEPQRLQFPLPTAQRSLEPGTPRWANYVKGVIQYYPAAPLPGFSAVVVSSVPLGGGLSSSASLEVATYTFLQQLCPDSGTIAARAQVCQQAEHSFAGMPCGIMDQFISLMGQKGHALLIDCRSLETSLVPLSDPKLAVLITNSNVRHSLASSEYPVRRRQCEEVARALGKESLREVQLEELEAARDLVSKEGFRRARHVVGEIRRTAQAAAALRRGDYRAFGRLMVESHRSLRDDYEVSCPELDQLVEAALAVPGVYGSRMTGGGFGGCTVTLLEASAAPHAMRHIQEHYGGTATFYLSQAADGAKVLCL
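Quantitative HTS: GALK 5 nM, ATP 35 uM, galactose 100 uM, 1 h room temperature, then luciferase-based ATP detection.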
USP1 inh: blocks the human USP1/UAF1 deubiquitinase complex | O94782 | recombinant USP1/UAF1, Ub-Rhodamine cleavage fluorescence | Potency, µM (doses to about 57.1 µM), for inactives: top-dose activity change, negative = inhibition, most hits filed as inhibitors | 0.23% of 390,000 active; further: potency means the concentration at half of the fitted maximal effect; nearly all actives have a fitted effect of over 60% in size
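1 nM enzyme complex + cpd, 15 min RT; start with Ub-Rho 150nM final; kinetic fluorescence ex 480/em 540, 6 reads q60 s. Buffer 50mM HEPES pH 7.8, 0.5mM EDTA, 0.1 mg/ml BSA, 1mM TCEP, 0.01% Tween-20.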
Active calls of the source: *; ? = inconclusive; nt = no result shown; [ ] = dose if it differs, or a comment. Unless noted, the call rests on the fitted dose curve; in most records, active means well fitted curve in the direction sought with a large enough effect; inconclusive means small, poorly fitted or top-dose-only effect, or another doubt; inactive means no such curve, though single readings can be large; an effect the other way counts as inactive or inconclusive. On the % scale 0 is the no-effect control and ±100 the full control effect.

SMILES	FBPA coupling cs	TrxR1 inh	TrxR1 substrate	GALK inhibitor	USP1 inh
COc1ccc(-c2cn3cc(C)ccc3n2)cc1F	-34.4*	-1.3%[57.1 µM]	48.4%[57.1 µM]	6.9%	2.8%
C[N+]1(CC(=O)c2ccc(I)cc2)CCCc2ccccc21 (stereo not given)	nt	1.5%	-4.1%	nt	nt
C/C(CC(=O)Nc1ccc(N(C)C)cc1)=N\NC(=O)Cc1csc(N)n1	-31.6*	-30.2%	-2.7%	-5.2%	-0.7%
Cc1cc(=O)oc2c3c(ccc12)OCN(Cc1ccc(Cl)cc1)C3	nt	20µM*	916.4%	nt	-9.0%
O=C(CSc1nc(-c2ccccc2)[nH]c1-c1ccccc1)Nc1ccc2c(c1)OCO2	nt	-5.5%	5.4%	nt	-13.8%
O=C(COC(=O)/C=C/c1ccco1)NCc1ccc(Cl)cc1	nt	79.4µM*	-2.6%	nt	-22.0%
O=C(Nc1ccc(N2CCOCC2)c(Cl)c1)c1ccc(Br)o1	-31.6*	-0.2%	-3.3%	-4.5%	-18.8%
Cc1ccc2oc(-c3ccc(C)c(NC(=O)/C=C/c4ccc(Cl)cc4)c3)nc2c1	nt	20.8%	11.7%[11.4 µM]	nt	-9.5%
CCCCn1c(SCC(=O)NCc2ccccc2)nc2ccc(N3CCOCC3)cc2c1=O	-37.5*	16.6%	51.6%	1.2%	-9.7%
O=c1[nH][nH]c2c(N=Cc3ccccc3O)ccc(F)c12	-33.6*	3.16µM*	5.9%	nt	28.2µM*
O=C(CS(=O)(=O)c1ccccc1)c1cc2cc(F)ccc2oc1=O	nt	6.5%	2.6%	-13.7%	-24.3%
O=S(=O)(Nc1ccccc1)c1cccc2nsnc12	2.3	5.5%	1.8%	5.1%	-18.3%
CC[n+]1c(/C=C/C=C/N(C(C)=O)c2ccccc2)sc2cc(OC)ccc21	1.2	?	-17.2%	1.6%	28.2µM*
CCOc1ccc(NC(=O)C(c2ccccn2)N(C(=O)CCl)c2ccc(OCC)cc2)cc1 (stereo not given)	-16.6	79.4µM*	-5.7%	1.1%	-5.0%
CCN(CCO)C1CC(=O)N(c2ccccc2C)C1=O (stereo not given)	2.7	50.1µM*	0.3%	0.3%	-16.3%
CC(=O)c1ccc2c(c1)C1C=CCC1C(C(=O)O)N2 (stereo not given)	2.8	?	-3.2%[57.1 µM]	0.1%	31.6µM*
Cc1ccc(/C=C/C(=O)OCC(=O)NCc2cccs2)o1	nt	56.2µM*	-10.8%	nt	?
Cc1ccc(S(=O)(=O)Nc2nc3ccccc3nc2NCc2ccco2)cc1	4.7	8.91µM*	18.4%	1.1%	?
COc1ccc(F)cc1S(=O)(=O)NCC(c1ccco1)S(=O)(=O)c1cccs1 (stereo not given)	nt	?	3.3%[57.1 µM]	nt	-21.7%
C=CCN1c2ccccc2C(=O)CS1(=O)=O	nt	11.2µM*	13.0%[57.1 µM]	nt	-8.2%
COc1cc(C)c(CNc2ccc(OC)c(OC)c2)cc1C	-31.0*	nt	nt	-0.3%	nt
Cn1c(=NC(=O)c2ccco2)sc2ccccc21	-5.5	1.5%[57.1 µM]	10.2%	10.4%	-22.7%
O=C(COC(=O)c1ccc(Cl)c([N+](=O)[O-])c1)NC1CCCC1	0.6	5.7%	4.7%	-1.3%	-8.5%
COc1ccc(N/C(=C(/C(Cl)=C(Cl)Cl)[N+](=O)[O-])n2nnc3ccccc32)cc1	4.2	nt	nt	4.1%	nt
CCCN1CNc2c(c(=O)[nH]c(=S)n2CCc2cc(OC)ccc2OC)C1	nt	-7.4%	-5.6%	nt	nt
SMILES	FBPA coupling cs	TrxR1 inh	TrxR1 substrate	GALK inhibitor	USP1 inh
Cc1nc(-n2[nH]c3c(c2=O)CCCC3)[nH]c(=O)c1Cc1ccccc1	-7.3	?	-12.5%	-0.4%	28.2µM*
CC(C)(C)NC(=O)c1nn2c(C(F)(F)F)cc(-c3ccccc3)nc2c1Br	-0.8	32.5%[2.29 µM]	-0.7%	3.5%	-10.4%
CCC1CCCCN1Cc1nc2c(c(=O)n(C)c(=O)n2C)n1Cc1c(F)cccc1Cl (stereo not given)	nt	17.5%	1.6%	nt	nt
Cc1ccc(Nc2nc(NCc3ccco3)nc3nccnc23)c(C)c1	nt	1.1%	-0.2%	nt	nt
COc1ccc(N=Cc2ccccc2O)cc1	nt	8.3%	-1.8%	nt	?
Brc1ccc(-c2nn3c(-c4ccco4)nnc3s2)o1	4.3	28.2µM*	-0.6%[57.1 µM]	-0.4%	-9.3%
CCn1c(SCC(=O)N/N=C/C=C/c2ccco2)nnc1-c1ccc(OC)cc1	-39.1*	10.9%	1.4%	-2.9%	-7.8%
CCOC(=O)c1c(C)sc2c1N(C(=O)CCl)c1cc(Cl)ccc1S2	5.3	5.01µM*	-1.7%	-2.6%	-10.1%
O=C(C1=C(O)C(=O)N(CCN2CCOCC2)C1c1ccccn1)c1cccs1 (stereo not given)	-19.2	22.4µM*	1.3%	1.0%	-15.4%
O=C(C[n+]1cccc(Br)c1)c1cccc([N+](=O)[O-])c1	nt	-35.7%	-2.0%	nt	nt
CCCCn1c(SCC(=O)NCc2ccco2)nc2cc(S(N)(=O)=O)ccc21	-6.2	-1.4%[57.1 µM]	-7.5%[57.1 µM]	1.9%	-19.9%
NS(=O)(=O)c1cccc(NC(=S)NC(=O)C23CC4CC(CC(C4)C2)C3)c1	0.0	39.8µM*	-10.1%	-2.3%	-16.7%
CCCCCCCOc1ccc(CC(=O)NO)cc1	nt	-16.9%	-6.5%	nt	nt
CN(C)N=Nc1ccc(/C=C2\C=Cc3ccccc32)cc1	nt	-2.0%	-0.4%	nt	nt
C=C1C=C(C)n2ncc(C(=O)Nc3cccc(C(=O)Nc4cccc(C(F)(F)F)c4)c3)c2N1	nt	-5.4%	-6.2%	nt	nt
CCCCn1c(SCC(=O)Nc2ccc(OC)cc2)nc2ccc(N3CCOCC3)cc2c1=O	-31.6*	-13.7%	4.0%	1.1%	-10.2%
OC1=C(O)c2nc3cc(F)ccc3nc21	1.7	1.58µM*	-1.8%	-0.6%	-9.7%
COC(=O)c1c(N)n(-c2ccc(NC(C)=O)cc2)c2nc3ccccc3nc12	-30.5*	29.8%[57.1 µM]	85.7%[57.1 µM]	1.1%	?
O=C(O)/C=C/c1ccc2ccccc2c1	nt	21.8%	125.5%	nt	nt
CNc1oc(-c2ccc(Cl)cc2)nc1C#N	3.0	39.8µM*	190.2%	-5.9%	1.3%
COC(=O)C[C@H]1c2ccccc2S(=O)(=O)N1c1ccc(N(C)C)cc1	nt	-14.0%	0.4%	nt	nt
COc1cc(/C=C/c2cc[n+](C)c3ccccc23)cc(OC)c1OC	nt	-4.7%	1.9%	nt	nt
C=C1C=C(C(F)F)n2ncc(C(=O)NCc3ccc(OC)cc3)c2N1	nt	-11.9%	-7.3%	nt	nt
O=C(N/N=C/c1c(O)n(Cc2ccccc2)c(=O)c2ccccc12)c1cccnc1	-15.7	10.5%[57.1 µM]	-16.6%	6.2%	25.1µM*
CCC(C)n1c(NC(=O)c2ccccc2)c(C#N)c2nc3ccccc3nc21 (stereo not given)	-49.3*	-16.2%[57.1 µM]	4.6%[57.1 µM]	-9.9%	?
C=CC1=C(C)C2=NC1=CC1=NC(=CC3=NC(=CC4=NC(=C2)C(C)=C4CCC(=O)O)C(CCC(=O)O)=C3C)C(C=C)=C1C.[Zn]	-14.2	nt	nt	nt	nt
O=C(C[n+]1cccc(Br)c1)c1ccc(O)c(O)c1	nt	-14.2%	-16.7%	nt	nt
O=C(O)CCSc1ccccn1	-0.8	-7.0%	-2.3%	-2.0%	-7.9%
